Measurements reported in publication PMC7862700, “An all-to-all approach to the identification of sequence-specific readers for epigenetic DNA modifications on cytosine”.

Legend:
Assay in all cases: DAPPL (digital affinity profiling via proximity ligation, sequencing); 10 mM Tris-HCl pH 7.5, 50 mM NaCl, 1 mM DTT, 4% glycerol, room temperature, 30 min; GST-TFs on glutathione beads, 16-mer random dsDNA library, 0.1% formaldehyde crosslink after washing; high values mean tight binding
Details in all cases: protein: recombinant; tags: N-terminal GST; dsDNA, one strand shown
FLI1 = target: T1, FLI1 (Homo sapiens, UniProt Q01543 1-452)
T1 sequence: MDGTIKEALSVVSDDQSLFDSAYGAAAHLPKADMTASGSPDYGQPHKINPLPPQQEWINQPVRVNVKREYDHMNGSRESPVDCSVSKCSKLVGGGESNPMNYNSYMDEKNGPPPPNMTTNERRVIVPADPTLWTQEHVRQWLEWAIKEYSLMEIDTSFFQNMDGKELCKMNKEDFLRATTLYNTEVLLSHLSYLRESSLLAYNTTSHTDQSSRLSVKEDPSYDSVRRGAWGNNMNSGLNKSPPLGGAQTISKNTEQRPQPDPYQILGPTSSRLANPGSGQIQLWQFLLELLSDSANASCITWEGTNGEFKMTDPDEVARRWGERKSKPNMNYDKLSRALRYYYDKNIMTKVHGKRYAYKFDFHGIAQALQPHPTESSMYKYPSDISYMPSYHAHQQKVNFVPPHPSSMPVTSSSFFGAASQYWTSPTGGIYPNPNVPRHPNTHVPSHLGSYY
Summary of the method: (§1)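 Pools of DNA-barcoded human transcription factors, expressed in yeast as GST fusions on glutathione beads and combined with a tag-only sample, were incubated with 200 nmole of a 16-mer random double-stranded DNA library. Incubation took 30 min at room temperature in Tris/NaCl/DTT/glycerol buffer and was followed by washing, 0.1% formaldehyde crosslinking, proximity ligation (BsaI/T4 ligase, 1 h, 37 °C), PCR amplification and sequencing on an Illumina NextSeq500. Binding signal is the ratio of a hexamer's read frequency for a factor to its frequency for the tag-only sample.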

ELK1 = target: T2, ELK1 (Homo sapiens, UniProt P19419 1-428)
T2 sequence: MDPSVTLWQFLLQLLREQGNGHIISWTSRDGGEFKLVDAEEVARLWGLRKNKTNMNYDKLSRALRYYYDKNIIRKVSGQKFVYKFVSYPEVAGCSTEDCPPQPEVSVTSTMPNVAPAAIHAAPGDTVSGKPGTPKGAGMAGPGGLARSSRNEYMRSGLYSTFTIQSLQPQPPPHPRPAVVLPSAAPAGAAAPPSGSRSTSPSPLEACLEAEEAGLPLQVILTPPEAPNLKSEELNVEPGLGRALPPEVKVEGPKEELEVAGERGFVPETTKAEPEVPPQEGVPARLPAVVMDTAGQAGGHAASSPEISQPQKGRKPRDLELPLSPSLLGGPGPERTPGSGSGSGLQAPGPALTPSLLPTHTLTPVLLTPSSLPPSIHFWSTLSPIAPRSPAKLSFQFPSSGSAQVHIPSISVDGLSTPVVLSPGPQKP
Summary of the method: as §1

GABPA = target: T3, GABPA (Homo sapiens, UniProt Q06546 1-454)
T3 sequence: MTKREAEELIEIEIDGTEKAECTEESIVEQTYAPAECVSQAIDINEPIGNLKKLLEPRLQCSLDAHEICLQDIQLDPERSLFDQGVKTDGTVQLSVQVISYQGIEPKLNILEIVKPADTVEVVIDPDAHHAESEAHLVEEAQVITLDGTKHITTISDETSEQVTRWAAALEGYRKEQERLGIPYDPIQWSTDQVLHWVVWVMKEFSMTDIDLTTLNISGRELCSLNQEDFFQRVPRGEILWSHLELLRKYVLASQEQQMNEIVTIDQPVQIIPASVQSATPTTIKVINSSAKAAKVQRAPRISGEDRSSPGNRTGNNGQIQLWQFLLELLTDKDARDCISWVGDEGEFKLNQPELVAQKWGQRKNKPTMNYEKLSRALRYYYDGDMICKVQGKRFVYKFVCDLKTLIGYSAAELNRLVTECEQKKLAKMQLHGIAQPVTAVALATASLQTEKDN
Summary of the method: as §1

ERG = target: T4, ERG (Homo sapiens, UniProt P11308 1-479)
T4 sequence: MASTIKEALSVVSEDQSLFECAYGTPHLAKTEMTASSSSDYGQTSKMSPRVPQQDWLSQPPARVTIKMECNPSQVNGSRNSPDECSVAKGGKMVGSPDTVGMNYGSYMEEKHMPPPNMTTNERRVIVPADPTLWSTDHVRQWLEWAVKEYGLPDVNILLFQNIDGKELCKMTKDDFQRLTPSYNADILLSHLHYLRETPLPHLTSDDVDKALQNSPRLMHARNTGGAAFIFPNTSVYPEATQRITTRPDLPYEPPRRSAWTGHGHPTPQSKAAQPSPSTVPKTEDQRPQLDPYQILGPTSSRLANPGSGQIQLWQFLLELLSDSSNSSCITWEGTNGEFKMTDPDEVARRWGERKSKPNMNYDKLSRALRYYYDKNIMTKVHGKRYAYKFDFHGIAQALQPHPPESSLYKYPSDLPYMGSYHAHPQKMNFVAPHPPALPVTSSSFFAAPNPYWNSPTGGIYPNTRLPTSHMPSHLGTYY
Summary of the method: as §1

ELF1 = ELF1 (Homo sapiens, UniProt P32519 1-619)
Chain of ELF1 (P32519 whole entry): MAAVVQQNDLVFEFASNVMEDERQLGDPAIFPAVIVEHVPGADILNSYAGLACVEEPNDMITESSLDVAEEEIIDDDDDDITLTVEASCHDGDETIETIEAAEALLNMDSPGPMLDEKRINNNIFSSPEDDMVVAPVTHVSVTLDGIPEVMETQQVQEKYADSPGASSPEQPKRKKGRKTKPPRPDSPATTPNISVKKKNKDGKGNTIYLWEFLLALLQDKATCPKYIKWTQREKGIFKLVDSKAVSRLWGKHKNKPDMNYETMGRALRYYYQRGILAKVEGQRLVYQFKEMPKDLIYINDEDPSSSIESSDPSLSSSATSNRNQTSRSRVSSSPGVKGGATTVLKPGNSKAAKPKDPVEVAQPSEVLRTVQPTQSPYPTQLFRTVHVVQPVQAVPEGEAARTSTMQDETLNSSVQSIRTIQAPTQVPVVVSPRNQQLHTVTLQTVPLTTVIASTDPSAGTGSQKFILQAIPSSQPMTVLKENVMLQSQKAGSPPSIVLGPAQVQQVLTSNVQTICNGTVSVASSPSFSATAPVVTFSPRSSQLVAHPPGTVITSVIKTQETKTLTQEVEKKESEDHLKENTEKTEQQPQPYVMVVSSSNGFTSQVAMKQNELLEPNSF
Summary of the method: as §1

EHF = target: T5, EHF (Homo sapiens, UniProt Q9NZC4 1-300)
T5 sequence: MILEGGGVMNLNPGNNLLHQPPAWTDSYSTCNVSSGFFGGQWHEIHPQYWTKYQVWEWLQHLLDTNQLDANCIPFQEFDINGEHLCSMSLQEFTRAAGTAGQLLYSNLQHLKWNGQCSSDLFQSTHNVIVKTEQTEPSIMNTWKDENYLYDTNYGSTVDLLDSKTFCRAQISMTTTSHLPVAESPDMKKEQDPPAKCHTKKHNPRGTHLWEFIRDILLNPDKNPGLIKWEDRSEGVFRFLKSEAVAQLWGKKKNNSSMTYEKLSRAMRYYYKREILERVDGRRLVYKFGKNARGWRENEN
Summary of the method: as §1

SPI1 = SPI1 (Homo sapiens, UniProt P17947 1-270)
Summary of the method: as §1

SPIB = SPIB (Homo sapiens, UniProt Q01892 1-262)
Chain of SPIB (Q01892 whole entry): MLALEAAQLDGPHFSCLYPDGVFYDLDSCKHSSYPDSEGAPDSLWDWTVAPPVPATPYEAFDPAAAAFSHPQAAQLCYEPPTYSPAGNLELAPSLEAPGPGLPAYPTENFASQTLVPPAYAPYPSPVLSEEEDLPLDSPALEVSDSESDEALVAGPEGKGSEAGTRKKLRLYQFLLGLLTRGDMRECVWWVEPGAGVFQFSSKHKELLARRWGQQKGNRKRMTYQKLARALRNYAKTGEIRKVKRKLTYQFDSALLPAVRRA
Summary of the method: as §1

ELK3 = target: T6, ELK3 (Homo sapiens, UniProt P41970 1-407)
T6 sequence: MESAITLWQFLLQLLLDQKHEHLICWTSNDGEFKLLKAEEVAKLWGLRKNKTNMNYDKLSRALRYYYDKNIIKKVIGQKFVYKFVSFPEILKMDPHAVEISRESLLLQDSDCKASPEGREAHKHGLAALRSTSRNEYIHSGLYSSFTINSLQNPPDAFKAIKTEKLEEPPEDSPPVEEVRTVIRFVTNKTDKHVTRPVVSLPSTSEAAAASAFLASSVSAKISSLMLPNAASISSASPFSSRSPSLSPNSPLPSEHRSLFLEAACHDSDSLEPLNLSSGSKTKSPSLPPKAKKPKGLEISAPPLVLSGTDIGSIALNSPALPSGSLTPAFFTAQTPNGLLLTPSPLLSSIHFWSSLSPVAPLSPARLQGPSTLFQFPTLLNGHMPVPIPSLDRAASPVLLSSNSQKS
Summary of the method: as §1

## TTATCC
FLI1
  binding signal: 1.47 fold enrichment (6-mer frequency, TF over GST control)
ELK1
  binding signal: 1.39 fold enrichment (6-mer frequency, TF over GST control)
GABPA
  binding signal: 1.37 fold enrichment (6-mer frequency, TF over GST control)
ERG
  binding signal: 1.43 fold enrichment (6-mer frequency, TF over GST control)
ELF1
  binding signal: 1.31 fold enrichment (6-mer frequency, TF over GST control)
EHF
  binding signal: 1.52 fold enrichment (6-mer frequency, TF over GST control)
SPI1
  binding signal: 1.41 fold enrichment (6-mer frequency, TF over GST control)
SPIB
  binding signal: 1.54 fold enrichment (6-mer frequency, TF over GST control)
ELK3
  binding signal: 1.5 fold enrichment (6-mer frequency, TF over GST control)
